# Target: Nonstructural protein 3 (Zika virus) (UniProt A0A024AXB9)
# Settings: PRVABC59, Concentration 10.0 uM
# Nonstructural protein 3 (Zika virus), sequence (A0A024AXB9 as listed by the source): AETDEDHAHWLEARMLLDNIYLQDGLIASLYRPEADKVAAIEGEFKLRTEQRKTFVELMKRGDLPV
compound,measurement,setting,value
O=C(Nc1ccc2c(c1)CNCC2)c1cc(Cl)cc2[nH]ncc12,pKD,"Immobilization level 10000.0 pg/mm2, Rmax 29.0 pg/mm2, ka 396120.04 M-1s-1, kd 1.246 1/s",5.5
same,pKD,"Immobilization level 12000.0 pg/mm2, Rmax 39.0 pg/mm2, ka 584891.909 M-1s-1, kd 0.796 1/s",5.87
same,pKD,"Immobilization level 13000.0 pg/mm2, Rmax 25.0 pg/mm2, ka 840035.203 M-1s-1, kd 1.038 1/s",5.91
O=C(Nc1ccc2c(c1)CNC2)c1cc(Cl)cc2nccnc12,pKD,"Immobilization level 10000.0 pg/mm2, Rmax 21.0 pg/mm2, ka 195303.568 M-1s-1, kd 2.342 1/s",4.92
same,pKD,"Immobilization level 12000.0 pg/mm2, Rmax 40.0 pg/mm2, ka 106100.572 M-1s-1, kd 1.111 1/s",4.98
same,pKD,"Immobilization level 13000.0 pg/mm2, Rmax 32.0 pg/mm2, ka 148862.644 M-1s-1, kd 1.839 1/s",4.91
Cn1ncc2c(C(=O)Nc3ccc4c(c3)CNC4)cc(C3CC3)nc21,pKD,"Immobilization level 10000.0 pg/mm2, Rmax 33.0 pg/mm2, ka 244724.506 M-1s-1, kd 7.844 1/s",4.49
same,pKD,"Immobilization level 12000.0 pg/mm2, Rmax 31.0 pg/mm2, ka 442165.646 M-1s-1, kd 5.14 1/s",4.93
same,pKD,"Immobilization level 13000.0 pg/mm2, Rmax 33.0 pg/mm2, ka 379334.104 M-1s-1, kd 6.596 1/s",4.76
N#Cc1cc(Cl)cc(C(=O)Nc2ccc3c(c2)CNC3)c1,pKD,"Immobilization level 10000.0 pg/mm2, Rmax 13.0 pg/mm2, ka 937740.865 M-1s-1, kd 1.0 1/s",5.97
same,pKD,"Immobilization level 12000.0 pg/mm2, Rmax 30.0 pg/mm2, ka 568340.521 M-1s-1, kd 0.543 1/s",6.02
same,pKD,"Immobilization level 13000.0 pg/mm2, Rmax 21.0 pg/mm2, ka 849954.362 M-1s-1, kd 0.772 1/s",6.04
N#CCCNC(=O)[C@H](Nc1ccc2c(c1)CNC2)c1cc(Cl)cc(C2CC2)c1,pKD,"Immobilization level 10000.0 pg/mm2, Rmax 28.0 pg/mm2, ka 442303.592 M-1s-1, kd 0.092 1/s",6.68
same,pKD,"Immobilization level 12000.0 pg/mm2, Rmax 54.0 pg/mm2, ka 245042.447 M-1s-1, kd 0.064 1/s",6.58
same,pKD,"Immobilization level 13000.0 pg/mm2, Rmax 39.0 pg/mm2, ka 364691.558 M-1s-1, kd 0.079 1/s",6.67
Cc1ccc(C(C)C)c(C(=O)Nc2ccc3c(c2)CNC3)c1,pKD,"Immobilization level 10000.0 pg/mm2, Rmax 25.0 pg/mm2, ka 195679.525 M-1s-1, kd 7.321 1/s",4.43
same,pKD,"Immobilization level 12000.0 pg/mm2, Rmax 28.0 pg/mm2, ka 382623.73 M-1s-1, kd 5.226 1/s",4.87
same,pKD,"Immobilization level 13000.0 pg/mm2, Rmax 25.0 pg/mm2, ka 300897.372 M-1s-1",4.69
O=C(NC[C@H]1CCCO1)[C@H](Nc1ccc2c(c1)CNC2)c1cc(Cl)cc(C2CC2)c1,pKD,"Immobilization level 10000.0 pg/mm2, Rmax 42.0 pg/mm2, ka 577169.922 M-1s-1, kd 0.179 1/s",6.51
same,pKD,"Immobilization level 12000.0 pg/mm2, Rmax 59.0 pg/mm2, ka 295597.466 M-1s-1, kd 0.112 1/s",6.42
same,pKD,"Immobilization level 13000.0 pg/mm2, Rmax 62.0 pg/mm2, ka 409256.138 M-1s-1, kd 0.153 1/s",6.43
Cc1ccc(S(=O)(=O)CNC(=O)[C@H](Nc2ccc3c(c2)CNC3)c2cc(Cl)cc3[nH]ncc23)cc1,pKD,"Immobilization level 10000.0 pg/mm2, Rmax 21.0 pg/mm2, ka 226355.861 M-1s-1, kd 0.557 1/s",5.61
same,pKD,"Immobilization level 12000.0 pg/mm2, Rmax 37.0 pg/mm2, ka 111566.09 M-1s-1, kd 0.368 1/s",5.48
same,pKD,"Immobilization level 13000.0 pg/mm2, Rmax 27.0 pg/mm2, ka 177747.1 M-1s-1, kd 0.47 1/s",5.58
Cc1cc(C(=O)Nc2ccc3c(c2)CNC3)c2cn[nH]c2c1,pKD,"Immobilization level 10000.0 pg/mm2, Rmax 20.0 pg/mm2, ka 694418.255 M-1s-1, kd 0.431 1/s",6.21
same,pKD,"Immobilization level 12000.0 pg/mm2, Rmax 39.0 pg/mm2, ka 340621.404 M-1s-1, kd 0.261 1/s",6.12
same,pKD,"Immobilization level 13000.0 pg/mm2, Rmax 29.0 pg/mm2, ka 572465.277 M-1s-1, kd 0.338 1/s",6.23
CC(C)NC(=O)[C@H](Nc1ccc2c(c1)CNC2)c1cc(Cl)cc2[nH]ncc12,pKD,"Immobilization level 10000.0 pg/mm2, Rmax 25.0 pg/mm2, ka 625134.982 M-1s-1, kd 0.246 1/s",6.4
same,pKD,"Immobilization level 12000.0 pg/mm2, Rmax 48.0 pg/mm2, ka 290518.5 M-1s-1, kd 0.198 1/s",6.17
same,pKD,"Immobilization level 13000.0 pg/mm2, Rmax 30.0 pg/mm2, ka 486694.476 M-1s-1, kd 0.217 1/s",6.35
CCc1ncc(Cl)cc1C(=O)Nc1ccc2c(c1)CNC2,pKD,"Immobilization level 10000.0 pg/mm2, Rmax 18.0 pg/mm2, ka 231152.44 M-1s-1, kd 2.909 1/s",4.9
same,pKD,"Immobilization level 12000.0 pg/mm2, Rmax 36.0 pg/mm2, ka 247716.147 M-1s-1, kd 2.057 1/s",5.08
same,pKD,"Immobilization level 13000.0 pg/mm2, Rmax 25.0 pg/mm2, ka 245446.465 M-1s-1, kd 2.231 1/s",5.04
CC(C)c1cc(Br)cc(C(=O)Nc2ccc3c(c2)CNC3)c1,pKD,"Immobilization level 10000.0 pg/mm2, Rmax 17.0 pg/mm2, ka 881880.966 M-1s-1, kd 1.212 1/s",5.86
same,pKD,"Immobilization level 12000.0 pg/mm2, Rmax 74.0 pg/mm2, ka 247931.968 M-1s-1, kd 0.872 1/s",5.45
same,pKD,"Immobilization level 13000.0 pg/mm2, Rmax 30.0 pg/mm2, ka 643252.953 M-1s-1, kd 1.046 1/s",5.79
COC(=O)CNC(=O)[C@H](Nc1ccc2c(c1)CNC2)c1cc(Cl)cc(C2CC2)c1,pKD,"Immobilization level 10000.0 pg/mm2, Rmax 43.0 pg/mm2, ka 346362.757 M-1s-1, kd 0.129 1/s",6.43
same,pKD,"Immobilization level 12000.0 pg/mm2, Rmax 59.0 pg/mm2, ka 177006.564 M-1s-1, kd 0.106 1/s",6.22
same,pKD,"Immobilization level 13000.0 pg/mm2, Rmax 62.0 pg/mm2, ka 244445.044 M-1s-1, kd 0.134 1/s",6.26
